In all, about 91,000 compounds went through this assay and about 130 (0.14%) were called active. Another 3% or so got no clear call; they are omitted. This is one part of a sample in which actives are shown more often than they occur. Values without a mark were called inactive. The call rests on the fitted dose curve; in most records, active means well fitted inhibition curve with a large enough effect; inconclusive means small, poorly fitted or top-dose-only effect; inactive means flat fitted curve, though single readings scatter.
test system: Uracil-DNA glycosylase; assay: Primary qHTS assay for inhibitors of Activation Induced Cytidine Deaminase (AID): UDG Counterscreen signal; conditions: FRET deamination/UDG coupled assay, UDG read, 4 h; series mostly up to 115 µM; activity change, negative = inhibition: at the top concentration; further: nearly all actives have a fitted effect of over 65% in size
From the text: Assay Provider (PI) Patricia Gearhart Ph.D.
National Institute on Aging
National Institute of Health (NIH), Bethesda, MD
Assay Provider (PI) Rahul Kohli Ph.D.
Perelman School of Medicine
University of Pennsylvania, Philadelphia, PA
Activation-Induced Deaminase (AID) is a cytosine deaminase which converts cytosine into uracil within stretches of ssDNA. The presence of uracil in DNA initiates a cascade of mutagenic DNA repair to introduce point mutations and DNA double strand breaks. Specific targeting of AID to the immunoglobulin heavy chain loci (Igh) promotes mutagenesis in the antibody variable region for somatic hypermutation (SHM) or switch regions leading to class switch recombination (CSR). However, AID also plays a role in accumulating unnecessary mutations across the genome. Mis-targeting of AID results in the initiation of tumor development and leads to greater drug resistance among cancer cells when continually expressed. To identify an AID inhibitor, a small molecule library will be screened in collaboration with NCATS core facility at NIH. To confirm biological function, inhibitors will be examined in an in vitro murine B-cell activation assay and subsequent secondary validation screens. Top molecules will be further screened to identify inhibitory efficacy against a wild type primary splenocytes assay. Using these approaches, we hope to identify a small molecule with great efficacy and low toxicity for use as a molecular probe to further characterize AID's intricacies, or even as a therapeutic.
A FRET based analysis of cytosine deamination, was developed to identify potential inhibitors of AID catalytic activity. This screen has two signal output, Read 1 evaluates the AID inhibition response. The second readout (Read 2) evaluates UDG response and is uses as a counterscreen to exclude false positive inhibitors. Inhibition in AID and inactivity in the UDG signal is the desired outcome for this assay.
SEQUENCE No. (e.g., 1, 2, 3, etc.); […] (e.g., Cells, Incubation, Reagent, etc.); VALUE; DESCRIPTION
1a; Reagent; 3 uL; [4/3x] 1 uM AID/2.67 U/mL UDG
1b; Reagent; 3 uL; 2 U/mL UDG
1c; Reagent; 3 uL; 1 uM AID
2a; Compound; 46 nL; Follow-up plates (0.64 uM - 10 mM)
2b; Control; 46 nL; ATA ([…] - 10 mM)
3; Time; 10 min; incubation at room temperature
5; Time; 4 hr; incubation at room temperature
6; Reagent; 4 uL; [2x] 250 mM NaOH
7; Time; 15 sec; centrifuge at 1000 rpm
8; Time; 30 min; incubation at room temperature
9a; Detection; fluorescence (Read 1: AID); EnVision (PerkinElmer) plate reader, 540 excitation and 590 emission filters
9b; Detection; fluorescence (Read 2: UDG); EnVision (PerkinElmer) plate reader, 560 excitation and 665 emission filters
NOTES (numbers refer to sequence above)
1a; Reagents were dispensed in a medium-binding black solid-bottom Greiner plates (789176F) using a BioRptr liquid dispenser. Dispense 3 uL of [4/3x] 1 uM AID (provided by Kohli lab) and [4/3x] 2 U/mL UDG (NEB M0280L) into columns 1, 2, 5 to 48.
1b; Dispense 3 uL of [4/3x] 2 U/mL UDG into column 3.
1c; Dispense 3 uL of [4/3x] 1 uM AID into column 4.
2a; Compound (7-points [uM] (0.64; 3.2; 16; 80; 400; 2,000; 10,000; 20,000) double pin-transferred (Dip Factor = 2) using the Kalypsys (Wako USA) pintool equipped with a 1536 pinhead for a final concentration range of 7.32 nM - 114 uM.
2b; 10 mM Aurintricarboxylic Acid (Sigma A1895) (ATA, 8-point, n = 2, 1:2.5 dilution in column 2) double pin-transferred (Dip Factor = 2) using the Kalypsys (Wako USA) pintool equipped with a 1536 pinhead for a [final] range of 186 nM - 114 uM.
3; Room temperature incubation.
4; Dispense 1 uL of substrate mixture from the Kohli lab [4x] […] DJC20 and [4x] 250 nM DJC23 into columns 1 to 48 .
5; Room temperature incubation.
6; Dispense 4 uL of substrate mixture [2x] 250 mM NaOH into columns 1 to 48.
7; Centrifugation step to remove bubbles.
8; Room temperature incubation
9a; Fluorescence signal (column label AID) was read using the EnVision plate reader. […]
On the % scale 0 is the no-effect control and ±100 the full control effect; potency means the concentration at half of the fitted maximal effect.

Row | Structure (SMILES) | activity change, negative = inhibition [%] | Potency
1 | COc1ccc2c(c1)c(N1CCCC1=O)c(C(=O)Nc1ccc(OC)c(Cl)c1)n2C | 2 | –
2 | CN(Cc1ccsc1)C(=O)CCc1cccs1 | 10.7 | –
3 | O=C(COc1cc(Cl)c(Cl)cc1Cl)Nc1ccc2oc(-c3ccncc3)nc2c1 | -4.4 | –
4 | Cc1ccccc1NC(=O)/C(C#N)=C/c1ccc(OC(=O)c2ccccc2)cc1 | -6.05 | –
5 | O=[N+]([O-])c1cc(S(=O)(=O)Nc2ccccc2NS(=O)(=O)c2cccs2)ccc1Cl | -0.862 | –
6 | COC(=O)c1c(C)[nH]c(C(=O)CSc2nncs2)c1C | 2.52 | –
7 | COc1cc(SC)ccc1C(=O)Oc1cccc(F)c1 | -2.38 | –
8 | CN(C)C1(c2nnnn2-c2cccc(C(F)(F)F)c2)CCCC1 | -4.85 | –
9 | COC(=O)Cn1cnc2c(sc3nc(C4CCCCC4)c4c(c32)CCC4)c1=O | 2.71 | –
10 | Cc1ccc(-c2cnc3ccccc3n2)c(C)c1 | -11.7 | –
11 | CCN(Cc1cccs1)C(=O)CC1CC2CCC1C2 (stereo unspecified) | 8.6 | –
12 | N#C/C(=C/c1ccccc1OC(F)F)c1nc2cc(C(F)(F)F)ccc2s1 | -13.5 | –
13 | CCC(Sc1nc2nccnc2c(=O)n1Cc1ccc(OC)cc1)C(=O)NCc1ccc(C)cc1 (stereo unspecified) | 6.72 | –
14 | COc1ccc(C(=O)COC(=O)C(C)Oc2ccc(F)cc2)cc1OC (stereo unspecified) | -15.6 | –
15 | Cc1cn2c(=O)cc(COC(=O)COc3ccccc3)nc2s1 | 3.76 | –
16 | Oc1ccc(Cl)cc1C=NCc1ccc(F)cc1Cl | 5.13 | –
17 | COc1ccc(CCN2CNc3c(c(=O)[nH]c(=O)n3-c3ccccc3Cl)C2)cc1OC | 0.816 | –
18 | COc1ccccc1NC(=O)CSc1nc2c(=O)[nH]cnc2n1-c1ccccc1 | -13.3 | –
19 | O=C(CSc1nc2ccccc2nc1Cc1ccccc1)N1CCCCC1 | -22.1 | –
20 | Cc1ccc(-c2nnc(SCC(=O)Nc3cc(C)on3)n2C2CC2)cc1 | -0.087 | –
21 | Cc1ccc(C(CNC(=O)c2cc(-c3ccccc3)on2)N2CCC(C)CC2)o1 (stereo unspecified) | -1.82 | –
22 | CCOc1cc(C#N)ccc1OC(C)C(=O)c1ccc(OC)cc1 (stereo unspecified) | -1.24 | –

Row | Structure (SMILES) | activity change, negative = inhibition [%] | Potency
23 | CS(=O)(=O)Cc1cccc(C(=O)NCc2ccccc2F)c1 | -6.76 | –
24 | O=C(NC1C2CC3CC(C2)CC1C3)c1cccc(Br)c1 (stereo unspecified) | 2.83 | –
25 | CCCc1c(C(=O)OCC)nnc2c(-c3ccc(Cl)cc3)c(C)nn12 | 2.06 | –
26 | CCCCc1cnc2c(c1SCC(=O)NCC1CCCO1)c(=O)n(C)c(=O)n2C (stereo unspecified) | -5.8 | –
27 | CCOC(=O)c1cc(-c2ccc(S(=O)(=O)N3CCN(c4cc(Cl)ccc4C)CC3)s2)on1 | – | inactive
28 | COc1ccc(Cl)cc1COc1ccccc1C#N | -8.12 | –
29 | Cc1nc2ccc(C(=O)NCC(=O)NCC(F)(F)F)cc2nc1C | -2.66 | –
30 | CC1CCC(NC(=O)/C=C/c2ccc(C(=O)NC3CC3)cc2)CC1 (stereo unspecified) | -3.82 | –
31 | CCCCCCCCOC(=O)/C(C#N)=C/c1ccc(-c2cccc(C(F)(F)F)c2)o1 | -7.64 | –
32 | CCc1nnc(SCC(=O)Nc2ccc(Cl)c(Cl)c2)n1-n1cccc1 | 3.88 | –
33 | COc1ccccc1Cc1nc2ccccc2nc1SCC(=O)N1CCCc2ccccc21 | – | 89.1 µM (active)
34 | CC(=O)c1c(C)[nH]c(C(=O)OCC(=O)Nc2ccc(Br)c(C)c2)c1C | 6.68 | –
35 | COc1ccc2c(CCNC(=O)CCNc3nc(Cl)nc4nc[nH]c34)c[nH]c2c1 | 0 | –
36 | O=C(c1ccn(COc2ccccc2)n1)N1CCN(Cc2ccc(Cl)cc2)CC1 | -10.4 | –
37 | CC(OC(=O)c1cc(=O)c2ccccc2o1)C(=O)Nc1cc(C(F)(F)F)ccc1Cl (stereo unspecified) | 3.41 | –
38 | CCCCC(CC)CNc1ncnc2sccc12 (stereo unspecified) | -2.93 | –
39 | CC(C)COC(=O)c1nn(Cc2ccccc2)c(=O)c2ccccc12 | 4.07 | –
40 | Cc1ccc2c(COC(=O)C3CCCO3)cc(=O)oc2c1C (stereo unspecified) | 0.708 | –
41 | C/C(=N\NC(=O)C1CC1c1ccccc1)c1ccc(C)c(C)c1 (stereo unspecified) | 4.65 | –
42 | O=C(O)C(Sc1ccc2ccccc2n1)c1ccccc1 (stereo unspecified) | 6.61 | –
43 | COc1cc(C(=O)Nc2ncccc2C)cc(Cl)c1OC(C)C | 8.76 | –
44 | CC1(C)Cc2c(sc(NC(=O)C(N)=O)c2C#N)CO1 | 5.12 | –

Row | Structure (SMILES) | activity change, negative = inhibition [%] | Potency
45 | O=C(Nc1cc(C(F)(F)F)ccc1Cl)c1c(F)cccc1F | -10.2 | –
46 | O=C(O)c1cccnc1SC(F)(F)F | 5.69 | –
47 | CCNc1nc(-c2cccs2)nc2ccccc12 | 7.12 | –
48 | CN(/C=C/C(=O)C(F)(F)F)C1(c2ccccc2Cl)CCCCC1=O (stereo unspecified) | -0.265 | –
49 | CC(C)CCNC(=O)COC(=O)c1cc(-c2ccco2)nc2ccccc12 | -2.97 | –
50 | CCC(NC(=O)C1CC1)c1ccccc1 (stereo unspecified) | 4 | –
51 | NCCOc1cccc(C(F)(F)F)c1 | 2.57 | –
52 | CCc1c(C)sc(NC(=O)c2cccc3ccccc23)c1C#N | -6.9 | –
53 | CC(C)=CC(=O)Nc1ccccc1SC1CCCC1 | -4.3 | –
54 | CCc1ccc(Sc2cc(C(=O)NC3CCCC3)c3ccccc3n2)cc1 | 2.07 | –
55 | Cc1cccc(NS(=O)(=O)c2ccc(C)c(C(=O)NCC(c3ccccc3)N(C)C)c2)c1 (stereo unspecified) | 3.49 | –
56 | Cn1c(=O)c2c(ncn2CC(=O)OCc2ccccc2F)n(C)c1=O | -7.56 | –
57 | Cc1ccc(C)c(OCc2ccc(-c3nc(C#N)c(NC(C)C)o3)o2)c1 | – | 70.8 µM (active)
58 | O=C(NC1CCCC1)C1CC=CCC1c1nc2ccccc2s1 (stereo unspecified) | -7.21 | –
59 | Cc1ccccc1C(=O)c1cc2ccccc2o1 | -4.15 | –
60 | Cc1ccc2cccc(NC(=O)c3ccccc3C)c2n1 | -2.94 | –
61 | CCCN1C=NS(=O)(=O)c2cc(C(=O)NC(C)(C)C)ccc21 | 9.86 | –
62 | O=C(CCC1CCCC1)N1CCN(CC2CC=CCC2)CC1 (stereo unspecified) | -5.57 | –
63 | C=CCn1c(SC(C)C(=O)OC)nc2c1c(=O)[nH]c(=O)n2C (stereo unspecified) | -1.33 | –
64 | CN(/C=C/[N+](=O)[O-])c1ccccc1 | 3.38 | –
65 | CCCCNc1nc2c(c(=O)[nH]c(=O)n2C)n1CC(O)COC(C)C (stereo unspecified) | -7.26 | –
66 | O=C1C(O)=C(c2ccccc2)C(c2ccccc2)N1Cc1ccccn1 (stereo unspecified) | -8.73 | –

Row | Structure (SMILES) | activity change, negative = inhibition [%] | Potency
67 | Cc1cccc(C(=O)Nc2ccc3nsnc3c2)c1 | -2.27 | –
68 | Fc1ccc(NCC23CC4CC(CC(C4)C2)C3)cc1 | -2.91 | –
69 | CCCCn1c(=O)[nH]c(=O)c2c1nc(COC(=O)c1cc(C)ccc1C)n2CCC | -5.99 | –
70 | CCN(CC)S(=O)(=O)c1ccc([N+](=O)[O-])cc1 | -6.65 | –
71 | N#Cc1ccc(CCC(=O)NCc2ccc(F)cc2)cc1 | -6.18 | –
72 | CCCCc1c/c(=N\O)oc2cc3occ(C)c3cc12 | -7.72 | –
73 | COc1ccc(NS(=O)(=O)c2ccc(N3C(=O)C(C)CS3(=O)=O)cc2)cc1Cl (stereo unspecified) | -1.04 | –
74 | Cc1ccc(C(=O)N2CCCc3cc(C(=O)NCCC(C)C)ccc32)cc1 | 1.89 | –
75 | CN(Cc1ccc2c(c1)OCCO2)CC(O)COc1ccccc1C(C)(C)C (stereo unspecified) | -12.4 | –
76 | OC(Cc1c[nH]c2ccccc12)(c1ccccc1)c1ccccc1 | -6.36 | –
77 | NCc1ccc(CN2CCCCCCC2)cc1 | 2.92 | –
78 | Cc1csc(CNC(=O)c2cnccn2)n1 | -1.93 | –
79 | O=C(Nc1cccc(S(=O)(=O)N2CCCC2)c1)c1n[nH]c2ccccc12 | -0.902 | –
80 | N#Cc1cccc(C(=O)OCc2cccnc2)c1 | 4.57 | –
81 | Cc1[nH]c2ccccc2c1C(=O)C(C)Sc1nnnn1C1CCCC1 (stereo unspecified) | -0.262 | –
82 | CCN(C(=O)COc1ncnc2c(Cl)cc(Cl)cc12)c1ccccc1 | -0.784 | –
83 | COc1cccc2cc(/C=C(/C#N)c3nc4ccccc4[nH]3)oc12 | 2.17 | –
84 | COc1ccccc1C(=O)Nc1ccc(O)c(-c2nc3ccccc3o2)c1 | 0 | –
85 | CC(C)(C)C(=O)Nc1ccc(-c2csc(N)n2)cc1 | -10.9 | –
86 | CCCc1cc(=O)oc2c(C)c(OCC(=O)NCc3ccccn3)ccc12 | 2.15 | –
